In the library only some 9% were active in any assay of this set; here they are far more common.
IMPase Li inh: IMPase inhibition in cells with lithium potentiation | Potency, µM (highest dose often 59.4 µM), for the others: at the top dose activity, negative = IMPase inhibition, hits mostly inhibitors | CHO-M1 cells, IP1 TR-FRET (IP-One), carbachol + lithium | 210,000 compounds, 0.35% hits; active means well fitted curve in the direction sought with a large enough effect; inconclusive means small, poorly fitted or top-dose-only effect, or another doubt; inactive means no such curve, though single readings can be large; an effect the other way counts as inactive or inconclusive;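 further: IP1 builds up when IMPase is blocked and the TR-FRET signal falls; plate controls were basal vehicle for no effect and high inhibitor control for full effect; nearly all actives have a fitted effect of over 50% in size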
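CHO cells stably expressing M1 receptor (2000/well, cultured 16–30 h) treated 30 min at 37C with compound plus low lithium. Cytosolic IP1 by TR-FRET (665/620 ratio and 620 channel) after 10 min lysis; AC50 by Hill fit.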
HPGD inh: inhibitors of human 15-hydroxyprostaglandin dehydrogenase (HPGD); P15428; purified HPGD, NADH fluorescence kinetic, PGE2 substrate; Potency, µM, without a hit: at the top dose activity change, negative = inhibition, usual class: inhibitors; 150,000 compounds, 4.3% hits; AID 894
Target sequence (P15428 whole entry, looked up): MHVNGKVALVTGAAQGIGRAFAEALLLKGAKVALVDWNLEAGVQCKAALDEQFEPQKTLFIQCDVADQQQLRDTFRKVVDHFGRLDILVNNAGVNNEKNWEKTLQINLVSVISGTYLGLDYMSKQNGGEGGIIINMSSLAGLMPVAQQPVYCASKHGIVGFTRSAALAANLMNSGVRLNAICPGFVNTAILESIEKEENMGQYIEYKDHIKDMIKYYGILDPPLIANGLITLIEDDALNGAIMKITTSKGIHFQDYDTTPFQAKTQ
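NADH formation kinetics: reaction with 30 uM PGE2 and 1 mM NAD+ (final), 20 nM enzyme, Tris-HCl pH 8 with Tween 20, after 15 min compound preincubation at room temperature. Fluorescence change, last versus first of five reads.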
Luc counter: counter-screen: inhibitors of Kinase-Glo firefly luciferase. Q27757. Kinase-Glo luciferase, ATP luminescence, 8 min. Potency, µM (doses to about 38.3 µM), without a hit: at the highest dose activity change, negative = inhibition, actives largely listed as inhibitors. 200,000 compounds, 0.28% hits; active means well fitted curve in the direction sought with a large enough effect; inconclusive means small, poorly fitted or top-dose-only effect, or another doubt; inactive means no such curve, though single readings can be large; an effect the other way counts as inactive or inconclusive; further: nearly all actives have a fitted effect of over 60% in size
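Light output from Kinase-Glo luciferase with luciferin and 10 uM ATP in 50 mM imidazole pH 7.2, KCl, MgCl2, Tween 20, BSA; compound pin-delivered, 8-min ambient incubation, then luminescence read.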
ALDH1A1 inh: blocks purified human ALDH1A1 activity | Purified ALDH1A1, NADH fluorescence, propionaldehyde substrate | P00352 | Potency, µM (series often up to 75.3 µM), without a hit: top-dose activity, negative = inhibition, usual class: inhibitors | AID 1030 | 220,000 compounds, 7.3% hits;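 further: plate controls were no enzyme wells and a reference inhibitor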
Target sequence (P00352 whole entry, looked up): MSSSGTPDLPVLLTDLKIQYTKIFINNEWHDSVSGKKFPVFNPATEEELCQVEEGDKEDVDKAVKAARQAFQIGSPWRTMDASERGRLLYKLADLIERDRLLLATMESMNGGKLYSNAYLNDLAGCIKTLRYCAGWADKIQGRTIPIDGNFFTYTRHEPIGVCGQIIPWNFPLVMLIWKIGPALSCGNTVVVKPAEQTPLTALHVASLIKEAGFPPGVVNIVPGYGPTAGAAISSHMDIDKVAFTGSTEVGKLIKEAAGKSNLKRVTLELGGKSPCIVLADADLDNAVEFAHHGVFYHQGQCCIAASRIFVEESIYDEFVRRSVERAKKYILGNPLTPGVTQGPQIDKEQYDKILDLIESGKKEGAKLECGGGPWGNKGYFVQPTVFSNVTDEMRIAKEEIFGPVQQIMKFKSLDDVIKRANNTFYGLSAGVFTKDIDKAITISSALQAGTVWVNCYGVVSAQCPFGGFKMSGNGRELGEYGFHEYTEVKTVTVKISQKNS
Lamin A splicing: LMNA splicing modulation; HeLa LMNA splicing GFP/RFP minigene ratio, 48 h; Potency, µM (doses to about 46.1 µM), inactives show at the highest dose ratio change, negative = inhibition, most hits filed as inhibitors; 200,000 compounds, 0.01% hits; AID 1487; active means well fitted inhibition curve with a large enough effect in the signal ratio, with a control signal flat, not every such curve was filed as active; inconclusive means small, poorly fitted or top-dose-only effect, or effect the other way, or a change in a side signal; the % refers to the signal ratio
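S3 HeLa stable clones carrying a lamin A-EGFP splicing minigene plus DsRed2 were seeded at 600 cells/well in Opti-MEM with 2% FBS, pin-dosed and incubated 48 h at 37°C. Acumen cytometry (488 nm) gave the GFP/RFP total-intensity ratio.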
* = called active by the depositor; ? = inconclusive; · = no result shown; [ ] = another dose, or the depositor's remark. Unless noted, the call rests on the fitted dose curve; in most records, active means well fitted inhibition curve with a large enough effect (not every such curve was filed as active); inconclusive means small, poorly fitted or top-dose-only effect, or another doubt; inactive means no such curve, though single readings can be large or run the other way. Unless noted, on the % scale 0 is the no-effect control and ±100 the full control effect; potency means the concentration at half of the fitted maximal effect.

SMILES | IMPase Li inh | HPGD inh | Luc counter | ALDH1A1 inh | Lamin A splicing
O=C(C1=C[C@@H](c2ccccc2)C[C@@H](OCc2ccc(CO)cc2)O1)N1CCCCCCC1 | 15% | · | · | 25µM* | ·
O=c1c2ccccc2sn1-c1nccs1 | 13% | · | -12% | 13µM* | ?
CCN(CC)c1ccc(/C=N/Nc2ccccc2)c(O)c1 | 3%[38.3 µM] | 28µM* | -7% | 3.5µM* | 21%
CC(C)CN(C)C(=O)CCc1nnc(Cc2ccc(-c3ccccc3)cc2)o1 | · | · | · | -2% | ·
CC(=O)Nc1sc2c(c1CN1CCN(c3ccc(F)cc3)CC1)CCCC2 | 26%[38.3 µM] | -7% | 7% | ? | ?
Cc1ccc(C2CC(c3cccs3)=NN2C(=O)CSC2=NN3CCCC(=O)N=C3S2)cc1 (centres undefined) | 31%[38.3 µM] | -27% | 2% | 28µM* | ?
COCC(=O)N(Cc1cc2ccccc2[nH]c1=O)c1ccc(OC)cc1 | -13%[38.3 µM] | -20% | 1% | 32µM* | 4%
Cc1nn(-c2ccc(C(=O)O)cc2)c(C)c1Oc1ccccc1O | -3%[38.3 µM] | 14µM* | 2% | 9% | 13%
Cc1ccc(S(=O)(=O)NNC(=O)C2CC=CCC2C(=O)O)cc1 (centres undefined) | -4% | · | -2% | -2% | ·
COc1cc(N=Nc2c(O)c3ccccc3[nH]c2=O)c(OC)cc1N=Nc1ccccc1 | · | · | · | 16µM* | -5%[46 µM]
CC(=O)Nc1sc2c(c1C#N)CCCCC2 | -3% | -12% | -1% | ? | -15%
C=CCn1c(CCNC(=O)c2cccs2)nnc1SCC(=O)c1ccc(Cl)cc1 | 25%[38.3 µM] | -20% | -4% | -5% | 6%
Cc1cc(-c2n[nH]c(=S)n2/N=C/c2ccccc2[N+](=O)[O-])n[nH]1 | -3% | -26% | 2% | 4% | -2%
O=C(CN1CCOCC1)N1CCc2ccccc2C(c2ccccc2)C1 (centres undefined) | 17%[38.3 µM] | -13% | 1% | 14µM* | ?
COc1ccccc1NC(=S)NC(C)=O | 8% | · | 1% | 9% | -16%[46 µM]
CSc1ccc(Cl)c(C(=O)NC2CCCC2)c1 | 8%[38.3 µM] | 16µM* | -6% | 9% | 12%
O=C1CC2(CCCC2)CC(=O)N1CCNCC1COc2ccccc2O1 (centres undefined) | 6% | · | · | 28µM* | ·
COC(=O)c1ccc(C(/C=C/[C@@H](C)C(=O)NCCc2c[nH]c3ccccc23)NC(=O)OCc2ccccc2)cc1 (some centres undefined) | 12% | -10% | -1% | ? | ·
CCOC(=O)N1CCC(NC(=O)C2CCCN(C(=O)c3cc4sccc4n3C)C2)CC1 (centres undefined) | -2%[38.3 µM] | -2% | 2% | ? | ?
Cc1cccc(NC(=S)N(c2ccccc2)C(C)C)c1C | · | · | · | ? | -11%
COc1ccc(OC)c(CCNC(=O)c2cnn(-c3ccccc3)c2C2CCN(C(=O)OC(C)(C)C)CC2)c1 | · | · | · | · | -16%[46 µM]
COc1ccc(-n2c(-c3cccc(C)c3[N+](=O)[O-])n[nH]c2=S)cc1 | 16%[38.3 µM] | 35µM* | 1% | ? | -2%
COc1ccccc1CCNC(=O)C(=O)NCC(c1cccs1)S(=O)(=O)c1ccc(C)cc1 (centres undefined) | · | · | · | · | 11%[46 µM]
O=C(O)Cc1sc(-c2ccccc2Cl)nc1-c1ccccc1 | 5µM* | · | -6% | ? | 4%[46 µM]
CCOC(=O)c1sc2nc(NC(=O)C3CC3)sc2c1C | 13µM* | ? | 1% | ? | -10%
SMILES | IMPase Li inh | HPGD inh | Luc counter | ALDH1A1 inh | Lamin A splicing
CC(=O)CSCc1ccccn1 | 0% | -7% | -4%[7.66 µM] | 3.5µM* | ·
COc1cc(NC(=O)c2ccc(F)cc2)c(OC)cc1NC(=O)CN1CCOCC1 | 4% | · | -3% | 0% | 2%[46 µM]
COc1ccc(-c2nc3c(-c4ccc(F)cc4)cnn3cc2C)cc1F | 12% | · | 0% | 5% | ·
O=C(NCc1cccnc1)c1ccc(Cl)cc1[N+](=O)[O-] | 18%[38.3 µM] | -3% | 0% | 5% | -5%
C/C(=N\N1CCN(c2ccccc2)CC1)c1ccncc1 | 2% | · | -1% | 13% | 3%[46 µM]
CC(O)CN1C(=O)C(CC(=O)Nc2ccc(Cl)cc2)SC1=Nc1ccccc1 (centres undefined) | 28%[38.3 µM] | -14% | -3% | 22µM* | -3%
Cc1ccc(S(=O)(=O)NCC(=O)N2CCCC2)cc1 | 26%[38.3 µM] | -5% | 0% | 3% | 12%
CCn1c(C(=O)NCc2ccccn2)cc2sccc21 | 0% | 18µM* | -1% | 6% | -7%
C[C@@]12CCC3c4ccc(OC5C=CC(c6ccccc6)OC5CO)cc4CCC3C1CCC2=O (some centres undefined) | · | · | · | 2%[13.5 µM] | ·
Cc1ccc(S(=O)(=O)Oc2ccc(/C=N/NC(=O)c3nn(C)cc3Cl)cc2)cc1 | 7% | -28% | -1% | ? | -4%
Cn1cccc1Cc1nnc(SCC(=O)NC2CCCCC2)n1-c1ccc(F)cc1 | -7%[38.3 µM] | -8% | 4% | 20µM* | 3%
O=C(NCCN1CCc2ccccc2C1)C1CCN(S(=O)(=O)N2CCCCC2)CC1 | -7%[38.3 µM] | -8% | -1% | 18µM* | 10%
Cc1cccc2sc(NC(=O)C3c4ccccc4Oc4ccccc43)nc12 | 26%[38.3 µM] | -12% | -2% | -1% | ?
Cc1ccc(NC(=O)CSc2n[nH]c(-c3ccco3)n2)c(C)c1 | 1% | · | 1% | -1% | ?
COc1ccccc1NC(=O)Cn1c(SCC(=O)N(C)c2ccccc2)nc2ccccc21 | · | · | · | · | 0%[46 µM]
O=C(Nc1ccc(Cc2ccncc2)cc1)c1cccc([N+](=O)[O-])c1 | -4% | 1.4µM* | -1% | 7% | ?
Cc1ccc(C(=O)c2coc3cc([N+](=O)[O-])c(O)c([N+](=O)[O-])c23)cc1 | 10% | 14µM* | -2% | ? | ?
CCOC(=O)c1c(C)[nH]sc1=S | 14µM* | ? | 5% | ? | 3%
O=C1CC(c2nc3ccccc3[nH]2)CN1c1ccccc1 (centres undefined) | 19%[38.3 µM] | -10% | 3% | -3% | -13%
CC1CCN(c2cc3c(cc2F)c(=O)c(S(=O)(=O)c2cccc(Cl)c2)cn3Cc2ccccc2)CC1 | · | · | · | · | 2%[46 µM]
CN(Cc1ccccc1)C1CC(=O)N(c2ccc(C(=O)O)cc2)C1=O (centres undefined) | -1%[38.3 µM] | -6% | 0% | 28µM* | -13%
COc1cccc(-n2nnc3c(=O)n(CC(=O)Nc4ccc(C)cc4)cnc32)c1 | -2% | · | 2% | 5% | ·
O=S(=O)(Cc1ccccc1)/C1=C(\N2CCOCC2)CCCCCC1 | -18%[38.3 µM] | -9% | 10% | 13µM* | ?
CC1=C(n2nnc3ccccc32)C(c2ccccc2)C(C#N)=C(N)O1 (centres undefined) | 45%[38.3 µM] | ? | 0% | 13µM* | -16%
CCOC(=O)c1sc(=S)n(-c2ccccc2Cl)c1SC | 23%[38.3 µM] | 18µM* | 2% | 18µM* | ?

Bioassay records as filed in PubChem.
